# In the library only some 10% were active in any assay of this set; here they are far more common.
# PNC assembly inh: blocks assembly of the perinucleolar compartment; PC3M PTB-GFP, PNC prevalence imaging, 16 h; hits give low values; 140,000 compounds, 3.1% hits; activity change (PNC), negative = inhibition, % at 10 µM;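 active = readout at or below -70, meaning at least 70% loss of cells showing the perinucleolar compartment, a nuclear body marking cancer cells; inconclusive = readout between -30 and a set limit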
#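 Read-out is percentage of cells bearing a perinucleolar compartment, from automated 20x imaging of fixed, Hoechst-stained PC3M PTB-GFP cells. Cells were seeded 4 h, then exposed 16 h to compound (23 nl of library stock) in duplicate plates.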
# 12-hLO inh: 12-hLO (ALOX12) enzyme inhibition; 150,000 compounds, 0.12% hits; P18054; purified 12-hLO, xylenol orange hydroperoxide absorbance; Potency, µM (doses to about 57.1 µM), usual class: inhibitors; active = well fitted inhibition curve with a large enough effect; inconclusive = small, poorly fitted or top-dose-only effect; also: nearly all actives have a fitted effect of over 55% in size
#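 Purified human 12hLO (150 nM), preincubated 15 min with compound, then 40 uM arachidonic acid for 30 min, room temperature, Hepes pH 7.0 with 0.01% Triton X-100. Hydroperoxide detected by ferrous iron/xylenol orange; 573/405 nm absorbance ratio gives reaction progress.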
# HPGD block: HPGD (human) dehydrogenase inhibition; purified HPGD, NADH fluorescence kinetic, PGE2 substrate; Potency, µM, most hits filed as inhibitors; 150,000 compounds, 4.3% hits; AID 894
# Target sequence (P15428 whole entry, looked up): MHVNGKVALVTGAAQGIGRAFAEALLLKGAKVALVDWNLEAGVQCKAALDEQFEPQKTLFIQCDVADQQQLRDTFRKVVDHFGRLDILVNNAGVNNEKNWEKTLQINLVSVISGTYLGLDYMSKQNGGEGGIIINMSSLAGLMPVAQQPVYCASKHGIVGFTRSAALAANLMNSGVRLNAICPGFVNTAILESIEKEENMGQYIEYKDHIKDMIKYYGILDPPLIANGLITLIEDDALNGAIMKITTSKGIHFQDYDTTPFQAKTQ
#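 NADH formation kinetics: reaction with 30 uM PGE2 and 1 mM NAD+ (final), 20 nM enzyme, Tris-HCl pH 8 with Tween 20, after 15 min compound preincubation at room temperature. Fluorescence change, last versus first of five reads.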
# LMNA splice mod: changes lamin A minigene splicing in HeLa cells | HeLa LMNA splicing GFP/RFP minigene ratio, 48 h | Potency, µM (highest dose often 46.1 µM), most hits filed as inhibitors | 200,000 compounds, 0.01% hits | AID 1487; active = well fitted inhibition curve with a large enough effect in the signal ratio, with a control signal flat, not every such curve was filed as active; inconclusive = small, poorly fitted or top-dose-only effect, or effect the other way, or a change in a side signal; the % refers to the signal ratio
#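 Read-out is the ratio of GFP to DsRed2 object intensity, acquired by 488 nm laser-scanning cytometry on HeLa lamin A-EGFP minigene reporter cells. Compound incubation 48 hrs at 37 °C in Opti-MEM with 2% FBS; DMSO 0.5% final.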
# ALDH1A1 block: inhibitors of human aldehyde dehydrogenase 1A1. P00352. Purified ALDH1A1, NADH fluorescence, propionaldehyde substrate. Potency, µM (doses to about 75.3 µM), hits mostly inhibitors. 220,000 compounds, 7.3% hits. AID 1030
# Hits are given with their value; – = inactive; ? = inconclusive; · = no result shown; [ ] = remark or other dose. Unless noted, calls follow the shape of the dose curve; as a rule, active = well fitted inhibition curve with a large enough effect (not every such curve was filed as active); inconclusive = small, poorly fitted or top-dose-only effect, or another doubt; inactive = no such curve, though single readings can be large or run the other way.
SMILES,PNC assembly inh,12-hLO inh,HPGD block,LMNA splice mod,ALDH1A1 block
CCCOc1ccc(C(=O)CCN2CCCCC2)cc1,–,–,–,–,0.056µM
COC(=O)C1=C(C)NC(=O)/C1=C\c1cccs1,–,–,–,–,–
O=C(Nc1cccc(C(F)(F)F)c1)c1ccc2nc(-c3ccco3)c(-c3ccco3)nc2c1,–,–,?,–,0.398µM
COc1ccc(S(=O)(=O)NCC(c2cccnc2)N2CCN(c3ccc(F)cc3)CC2)cc1C (configuration not stated),?,–,–,?,?
C=CCn1c(=O)/c(=C/c2ccc(Cl)cc2)s/c1=C(/C#N)c1nnc2n1CCCCC2,–,–,25µM,–,?
COc1ccccc1N1CCN(Cc2ccc(Br)o2)CC1,–,–,–,–,13µM
COc1ccccc1CN1CCCC2(CCN(C(=O)c3cc(C(F)(F)F)cc(C(F)(F)F)c3)CC2)C1,·,–,–,·,–
O=C1CCC(NC(=O)c2ccccc2)C(=O)N1 (configuration not stated),·,·,·,–,–
COc1ccc(OC)c(-c2csc(N(CC3CCCO3)C(=O)Cc3ccccc3)n2)c1 (configuration not stated),·,·,·,–,–
COc1ccc(NS(=O)(=O)c2ccc(O)c(C(=O)OCC(=O)Nc3ccc4c(c3)OCCO4)c2)cc1,–,–,?,–,22µM
Cc1ccc(NC(=O)Nc2cn(C)c(=O)c3ccccc23)c(Cl)c1,·,·,·,–,·
CC(=O)c1ccc(NC(=O)CSC2=Nc3ccccc3N=C(c3ccc(F)cc3)C2)cc1,·,·,·,–,·
O=C(Cc1ccc(NC(=O)N2CCCCc3ccccc32)cc1)NCc1ccccc1,·,·,·,–,·
CN1CCN(C(=O)c2ccc(S(=O)(=O)c3ccc(Br)cc3)cc2)CC1,–,–,·,?,–
COc1cc(C(=O)NC2CC(=O)N(c3cccc(F)c3)C2)cc(OC)c1OC (configuration not stated),·,·,·,–,·
COCCCNC(=O)/C=C/c1cccc(Cl)c1,–,–,28µM,–,–
CCOC(=O)CSc1nc2sc3c(c2c(=O)[nH]1)CCCC3,–,–,16µM,–,–
CN(C)c1ccc(CNC(=O)c2ccc(NC(=O)c3nsc4ccccc34)cc2)cc1,·,·,·,–,·
O=c1c2cc(Cl)ccc2nc(-c2ccc([N+](=O)[O-])cc2)n1O,·,·,·,·,11µM
CN(C)c1ccc(C=Nc2cnn(C)c2C(N)=O)cc1,–,–,–,–,3.55µM
Nc1nn(-c2ccccc2)c(N)c1N=Nc1ccccc1,–,–,–,?,–
O=C(COc1ncnc2sccc12)Nc1ccc2c(c1)OCCO2,-112,–,–,–,–
O=C(c1ccco1)N1CCN(C2CC(=O)N(c3ccccc3)C2=O)CC1 (configuration not stated),–,–,–,–,20µM
CCN(CC(=O)NC1CCCC1)S(=O)(=O)c1ccc(C)cc1,?,–,–,–,–
COc1ccc(C(=O)C2CCCN(Cc3c(C)[nH]c4ccccc34)C2)c(OC)c1 (configuration not stated),·,·,·,·,25.1µM
SMILES,PNC assembly inh,12-hLO inh,HPGD block,LMNA splice mod,ALDH1A1 block
Cc1ccc(S(=O)(=O)NC(CC(=O)N2CCc3ccccc32)c2ccco2)cc1 (configuration not stated),–,–,–,?,14µM
O=S(=O)(c1ccc(NC(=S)NN=C(Cc2ccccc2)Cc2ccccc2)cc1)N1CCOCC1,·,·,·,–,18µM
Cc1ccc(S(=O)(=O)NCCNC(=O)c2ccccc2)cc1,–,–,–,–,–
O=C1C(c2cccc(Br)c2)N(CCc2ccccc2)C(=O)CN1C1CCCCC1 (configuration not stated),·,·,·,–,·
O=[N+]([O-])c1ccc(Sc2cccc3cccnc23)c([N+](=O)[O-])c1,–,–,–,–,–
c1ccc(CCNc2nc(-c3ccccn3)cs2)cc1,·,·,·,·,31.6µM
Cc1ccc(/C=C/C(=O)N2CCC(c3nc4ccccc4o3)CC2)cc1,·,·,·,–,·
CCOC(=O)c1ccc(N2C(=O)CC(N(C)CCc3ccc(OC)c(OC)c3)C2=O)cc1 (configuration not stated),–,–,–,–,10µM
O=C(NC(=S)Nc1ccc(S(=O)(=O)N2CCCC2)cc1)C1CC1,·,·,·,·,20µM
C#CCN1C(=O)C(O)(CC(=O)c2cccc(OC)c2)c2ccccc21 (configuration not stated),?,–,–,–,1.6µM
CCCN1CCN(C(=O)Cn2c(-c3cccs3)cc3ccccc32)CC1,·,·,·,–,·
Cc1ccc(C(=O)N/C(=C\c2ccco2)C(=O)NCCCn2ccnc2)cc1C,–,–,–,–,25µM
CCOC(=O)c1c(C)sc(-c2c(-c3ccc4c(c3)OCCO4)[nH]c3c2c(=O)[nH]c(=O)n3C)c1O,·,·,·,–,·
O=C(Nc1ccc(Cl)cc1)c1cccc(N2C(=O)C3C4CCC(C4)C3C2=O)c1 (configuration not stated),–,–,31.6µM,?,–
N#Cc1ccc(CS(=O)(=O)c2nc3ccccc3s2)cc1,·,·,–,·,?
C=CCn1c(SCC(=O)N2CCOCC2)nc2scc(-c3ccco3)c2c1=O,–,–,–,?,18µM
CCOC(=O)c1c(-c2ccc(C)o2)csc1NC(=O)CN1CCC(C(N)=O)CC1,·,·,·,·,25µM
CCOc1ccc(NC(=O)N2CCN(Cc3cc(=O)n4nc(-c5ccc(OC)cc5)sc4n3)CC2)cc1,·,·,·,–,·
COCCNc1nc(C)nc2c1nc(-c1ccccc1)n2CC1CCN(C)CC1,·,–,?,·,?
Cc1nc2ccccn2c(=O)c1NC(=O)c1ccc(C(F)(F)F)cc1,·,·,·,–,·
COC(=O)c1ccc(N2C(=O)c3ccc(OC)c(OC)c3C2=O)cc1,?,–,–,–,–
CCOC(=O)CSc1nc(C)c(C(C)=O)cc1C#N,–,–,22µM,–,–
CCOC(=O)C(=O)/C(=C\N(C)C)c1onc(-c2c(Cl)cccc2Cl)c1C(=O)OC,?,–,14µM,–,–
O=C(NC(=S)Nc1ccc(Oc2ccccc2)cc1)c1ccc(Cl)cc1,?,?,–,?,14µM
COCCCN1C(=O)/C(=C/c2ccc(CNS(=O)(=O)c3ccccc3)o2)C(C(=O)OC)=C1C,·,·,·,–,35.5µM
SMILES,PNC assembly inh,12-hLO inh,HPGD block,LMNA splice mod,ALDH1A1 block
COC(=O)/C(=C1\OC(=O)C(c2ccccc2)C1=O)c1ccccc1 (configuration not stated),·,–,–,–,–
C=CCSc1nnc(-c2ccccc2N=Cc2c(C)[nH]n(-c3ccccc3)c2=O)c(=O)[nH]1,?,–,–,–,?
O=C(O)CSc1cc(C(=O)c2ccccc2O)cn2c(=O)c3c(-c4ccccc4)csc3nc12,·,·,·,?,3.5µM
Cc1cc(C(=O)COc2cccnc2[N+](=O)[O-])c(C)n1-c1ccccc1,?,–,–,?,20µM
CS(=O)(=O)NC1c2cccc3cccc(c23)C1N1CCOCC1 (configuration not stated),–,–,–,–,?
CC(=O)c1cccc(NC(=S)NC(=O)c2ccc(C)cc2Cl)c1,·,·,·,·,8.91µM
O=c1ncn(-c2ccc(F)cc2)c2ncccc12,–,–,–,–,–
C=C(C)CNC(=S)N=Nc1c(O)[nH]c2ccc([N+](=O)[O-])cc12,·,·,·,?,–
Cc1ccc(NC(=O)NCCN2C(=O)C3C4C=CC(C4)C3C2=O)cc1 (configuration not stated),–,–,–,–,10µM

# Assay outcomes (PubChem)
